Experiment in all cases: yeast three-hybrid, YBZ-1, SC-Leu-His + 0.5 mM 3-AT, 4 days
Common to all, as to conditions: tags: N-Gal4 AD-HA kept; label: inside an RPR1-promoter hybrid RNA with tandem MS2 sites; ssRNA

One experiment deals with PUM1 PUF domain R7-RAS (Homo sapiens, UniProt Q14671 828-1176, S1079R;N1080A;E1083S). A digest of the protocol:
(§1)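 Repeat regions from input (SC-Leu) and selection (SC-Leu-His + 0.5 mM 3-AT) plates were PCR-amplified and Illumina-sequenced after four days of growth. The cells were strain YBZ-1 with a LexA–MS2 coat fusion and a HIS3 reporter, co-expressing Pumilio-1 PUF domain libraries and matching RNA elements from a centromeric plasmid. The interaction score is the log change in variant frequency from input to selection, taken in log2 with a pseudocount of 1 for absent variants.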

Another experiment addresses PUM1 PUF domain R1-FAR (Homo sapiens, UniProt Q14671 828-1176, S863F;R864A;Q867R). A digest of the protocol:
as §1

The target of another experiment is PUM1 PUF domain R1-GMR (Homo sapiens, UniProt Q14671 828-1176, S863G;R864M;Q867R). A digest of the protocol:
as §1

Another experiment addresses PUM1 PUF domain R4-LGC (Homo sapiens, UniProt Q14671 828-1176, N971L;H972G;Q975C). In a few lines:
as §1

For another experiment, the target named is T1, PUM1 PUF domain R6-IWS (Homo sapiens, UniProt Q14671 828-1176, N1043I;Y1044W;Q1047S).
T1 sequence: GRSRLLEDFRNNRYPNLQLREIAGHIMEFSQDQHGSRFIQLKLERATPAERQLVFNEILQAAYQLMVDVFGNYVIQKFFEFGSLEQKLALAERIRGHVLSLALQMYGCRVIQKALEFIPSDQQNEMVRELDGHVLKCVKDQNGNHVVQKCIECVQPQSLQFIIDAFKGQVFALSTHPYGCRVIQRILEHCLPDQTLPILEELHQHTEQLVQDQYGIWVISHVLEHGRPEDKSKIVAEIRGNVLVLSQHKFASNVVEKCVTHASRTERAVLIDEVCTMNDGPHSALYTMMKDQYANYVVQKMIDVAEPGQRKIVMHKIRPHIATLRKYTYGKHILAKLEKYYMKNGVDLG
A digest of the protocol: as §1

The target of a further experiment is PUM1 PUF domain R2-EHL (Homo sapiens, UniProt Q14671 828-1176, N899E;Y900H;Q903L). In a few lines:
as §1

The target in a further experiment is PUM1 PUF domain R5-RLD (Homo sapiens, UniProt Q14671 828-1176, C1007R;R1008L;Q1011D). In a few lines: as §1
The target in another experiment is PUM1 PUF domain R2-RVN (Homo sapiens, UniProt Q14671 828-1176, N899R;Y900V;Q903N). A digest of the protocol: as §1
The next experiment addresses PUM1 PUF domain R8-SFQ (Homo sapiens, UniProt Q14671 828-1176, N1122S;Y1123F). In a few lines: as §1

Take “GGCUAGAACUAGUGGAUCCCCCGGCGCCCGGCGGCUCGAGCCCGGGUAAGUUUAAAUAGUCUGCAUGCCGCCGGGCGCCAUGCCUGCAGGUCGACUCUAGAAAACAUG”: the binding signal with PUM1 PUF domain R7-RAS was 2.46 log2 enrichment (interaction score).

Regarding “GGCUAGAACUAGUGGAUCCCCCGGCGCCCGGCGGCUCGAGCCCGGGUAAGUGUAAAUCGUCUGCAUGCCGCCGGGCGCCAUGCCUGCAGGUCGACUCUAGAAAACAUG”, the binding signal with PUM1 PUF domain R1-FAR is 0.5 log2 enrichment (interaction score); with PUM1 PUF domain R1-GMR it was 3.57 log2 enrichment (interaction score).

Turning to “GGCUAGAACUAGUGGAUCCCCCGGCGCCCGGCGGCUCGAGCCCGGGUAAGUGUAAAUUGUCUGCAUGCCGCCGGGCGCCAUGCCUGCAGGUCGACUCUAGAAAACAUG”, the binding signal with PUM1 PUF domain R1-FAR was 4.18 log2 enrichment (interaction score); with PUM1 PUF domain R1-GMR, 1.96 log2 enrichment (interaction score).

In the case of “GGCUAGAACUAGUGGAUCCCCCGGCGCCCGGCGGCUCGAGCCCGGGUAAGUGUAAAUAGUCUGCAUGCCGCCGGGCGCCAUGCCUGCAGGUCGACUCUAGAAAACAUG”, the binding signal with PUM1 PUF domain R4-LGC is 4 log2 enrichment (interaction score); with PUM1 PUF domain R6-IWS, 2.75 log2 enrichment (interaction score).

In the case of “GGCUAGAACUAGUGGAUCCCCCGGCGCCCGGCGGCUCGAGCCCGGGUAAGUGUAAAAAGUCUGCAUGCCGCCGGGCGCCAUGCCUGCAGGUCGACUCUAGAAAACAUG”, the binding signal with PUM1 PUF domain R2-EHL is 3.07 log2 enrichment (interaction score).

With “GGCUAGAACUAGUGGAUCCCCCGGCGCCCGGCGGCUCGAGCCCGGGUAAGUGUUAAUAGUCUGCAUGCCGCCGGGCGCCAUGCCUGCAGGUCGACUCUAGAAAACAUG”, the binding signal with PUM1 PUF domain R5-RLD is 0.72 log2 enrichment (interaction score).

Regarding “GGCUAGAACUAGUGGAUCCCCCGGCGCCCGGCGGCUCGAGCCCGGGUAAGUGUCAAUAGUCUGCAUGCCGCCGGGCGCCAUGCCUGCAGGUCGACUCUAGAAAACAUG”, the binding signal with PUM1 PUF domain R5-RLD is 2.78 log2 enrichment (interaction score).

For “GGCUAGAACUAGUGGAUCCCCCGGCGCCCGGCGGCUCGAGCCCGGGUAAGUGUAAAGAGUCUGCAUGCCGCCGGGCGCCAUGCCUGCAGGUCGACUCUAGAAAACAUG”, the binding signal with PUM1 PUF domain R2-RVN is 3.32 log2 enrichment (interaction score).

Turning to “GGCUAGAACUAGUGGAUCCCCCGGCGCCCGGCGGCUCGAGCCCGGGUAAGCGUAAAUAGUCUGCAUGCCGCCGGGCGCCAUGCCUGCAGGUCGACUCUAGAAAACAUG”, the binding signal with PUM1 PUF domain R8-SFQ was 2.84 log2 enrichment (interaction score).

These data come from paper PMC8384837, “Expanding the binding specificity for RNA recognition by a PUF domain”.
